Assay outcomes deposited in PubChem by National Center for Advancing Translational Sciences (NCATS).
nsP2pro inh: inhibitors of chikungunya virus nsP2 protease; FRET peptide cleavage, nsP2pro, fluorescence 1 h; 31,000 compounds, 1.1% hits; Potency, µM (series often up to 24.9 µM), most hits filed as inhibitors; Q8JUX6; AID 1964107; calls by dose curve; note: nearly all actives have a fitted effect of over 60% in size
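Enzyme 150 nM, substrate 2.5 uM (both final); Tris-HCl 10 mM pH 8.0 + 0.01% Tween 20; cpd up to 25 uM, 7 pts; 15 min preinc., 1 h RT; fluorescence ex 525/em 598.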
Hits are given with their value; . = inactive. Only a selection was taken, and hits are over-represented in it overall.

SMILES | nsP2pro inh
O=C(Nc1ccc(F)cc1)c1cc(-c2ccc[nH]2)n[nH]1 | 10µM
CS(=O)(=O)c1ccccc1N1CCN(c2nc3c(c(=O)[nH]2)CSCC3)CC1 | .
O=c1c(O[C@@H]2OC([C@H](O)CO)[C@H](O)[C@H]2O)c(-c2ccc(O)c(O)c2)oc2cc(O)cc(O)c12 (stereo partly drawn) | .
Cc1ccc(OCC(=O)N2CCN(CCc3ccncc3)CC2)cc1C | .
CC(=O)N1CCCC(c2nn(-c3ccccn3)c(=O)[nH]2)C1 (stereo not drawn) | .
O=C(NCc1nc(-c2ncccn2)no1)C1CCCN(Cc2ccco2)C1 (stereo not drawn) | .
O=C(NCc1cccc(F)c1)c1nc2c(o1)CCN(CC1CCCC1)CC2 | 3.5µM
CCc1ccc(C2=CC(C)(C)Sc3ccc(C#Cc4ccc(C(=O)O)cc4)cc32)cc1 | .
Cc1cc(C)n2nc(C(=O)N3CCCC4(CNC(=O)O4)C3)cc2n1 (stereo not drawn) | .
O=C(N[C@H]1CCCc2c1cnn2-c1ccc(F)cc1F)c1ccccn1 | .
CCCC1=Nc2cc(C(=O)NCCCN3CCCCC3CC)ccc2Sc2ccc(C)cc21 (stereo not drawn) | .
COc1ccccc1Oc1ccc(N(Cc2cccnc2)S(=O)(=O)CC(F)(F)F)cc1 | 11.1µM
COc1ccc(-c2nnc(SCC(=O)Nc3c(C)cccc3C)nc2-c2ccc(OC)cc2)cc1 | .
CCCN1CC2ON=C(C(=O)O)C2C1 (stereo not drawn) | 12.6µM
Cc1ccc(OCCn2c(CCNC(=O)/C=C/c3cccc(Br)c3)nc3ccccc32)cc1 | .
COc1ccc(-c2c(C)c(C(=O)NN3CCCCC3)nn2-c2ccc(Cl)cc2Cl)cc1 | .
CN1CC2(CCN(Cc3ccc(-c4ccc(Cl)cc4)o3)C2)OC1=O (stereo not drawn) | 13µM
CCCN1Cc2ccccc2NC(=O)C12CCNC2 (stereo not drawn) | 12.6µM
C/C(=C(\CCO)SS/C(CCO)=C(\C)N(C=O)Cc1cnc(C)nc1N)N(C=O)Cc1cnc(C)nc1N | 11.1µM
O=C(NCc1ccc(F)cc1)c1nnc(Cc2cccc(F)c2)o1 | .
CC(C)N(C(=O)c1ccccc1-c1ccc(CS(C)(=O)=O)cn1)C(C)C | .
COC(=O)c1ccc(O)c2ncc(NC3CCNCC3)cc12 | .
Cc1ccnc(NC(=S)N2CCCC(Nc3cccc(C(F)(F)F)c3)C2)c1 (stereo not drawn) | .
NCCc1noc(-c2ccccc2)n1 | .
Cc1cccc(-n2cnc3cc(C(=O)NC4CCCCC4)ccc32)c1 | .
SMILES | nsP2pro inh
CCN(CC)C(=O)c1ccc2c(c1)ncn2-c1cccc(C)c1 | .
CN(C)c1cc(NC(=O)CNC(C)(C)C)c(O)c2c1C[C@H]1C[C@H]3[C@H](N(C)C)C(=O)C(C(N)=O)=C(O)[C@]3(O)C(=O)C1=C2O | .
N/C(=N\c1nnc(-c2ccncc2)s1)Nc1ccc(F)c(C(F)(F)F)c1 | .
O=C(C1CCN(c2nc3ccccc3[nH]2)CC1)N1CCN(c2cccc(Cl)c2)CC1 | .
CNC(=O)c1cc(C)nc2onc(C3CCN(C(=O)NC4CCCC4)C3)c12 (stereo not drawn) | .
CCOc1ccc(C(=O)Nc2ccc(-c3nnc4n3CCCCC4)cc2)cc1OCC | 10µM
CO[C@@H]1[C@H](C)OC(O[C@H]2CC(Oc3cc4cc5c(c(O)c4c(O)c3C)C(=O)[C@@H](OC3C[C@@H](OC4C[C@H](OC6C[C@](C)(O)[C@@H](OC(C)=O)[C@H](C)O6)[C@@H](O)[C@H](C)O4)[C@H](O)[C@@H](C)O3)[C@H]([C@@H](OC)C(=O)[C@@H](O)[C@H](C)O)C5)O[C@@H](C)[C@H]2OC(C)=O)C[C@@H]1O (stereo partly drawn) | .
COC(=O)c1ccccc1NC(=O)CSc1nc2sc3c(c2c(=O)[nH]1)CCCC3 | 10µM
O=C(Nc1ccc(OC(F)(F)Cl)cc1)c1cnc(N2CC[C@@H](O)C2)c(-c2ccn[nH]2)c1 | .
COc1ccccc1C(=O)NCC(c1cccnc1)N1CCc2ccccc2C1 (stereo not drawn) | .
CC(C)CCN1CC2ON=C(C(=O)O)C2C1 (stereo not drawn) | .
O=C(NC1CCCN(C2CCCCCC2)C1)c1ccccc1C(F)(F)F (stereo not drawn) | .
COc1cccc(CN2CCC3(CC2)COc2ccccc2CN3)c1 | .
Cc1ccc(S(=O)(=O)Nc2ccc(Cl)cc2C(=O)Nc2nc(-c3ccccc3)cs2)cc1 | .
CCCCCCCCCCCCCCCC(=O)OCC=C(C)C=CC=C(C)C=CC1=C(C)CCCC1(C)C | .
O=C(c1n[nH]c2ccccc12)N1CCC(Cc2nc(-c3ccncc3)n[nH]2)CC1 | .
CC(O)CC(=O)O (stereo not drawn) | 15.9µM
CN1CCC[C@@H]1Cc1c[nH]c2ccc(CCS(=O)(=O)c3ccccc3)cc12 | .
CCCCN1CCc2nc(N3CCN(C)CC3)ncc2C1 | 10µM
CCOC(=O)c1c(NC(=O)COc2ccccc2)sc(C(C)=O)c1C | .
CC(C)(C)OC(=O)N1CCC(c2c(C(=O)NCCN3CCc4ccccc4C3)cnn2-c2ccc(F)cc2F)CC1 | .
C=CC(=O)Nc1cc(Nc2ncc(C(=O)OC(C)C)c(-c3cn(C)c4ccccc34)n2)c(OC)cc1N(C)CCN(C)C | .
O=C(NCC1CN(C(=O)NC2CCCCC2)CC12CCCCC2)C1CC1 (stereo not drawn) | .
CCOc1ccc(CCNC(=O)c2cc3sccc3[nH]2)cc1OCC | .
CC(=O)N1CCC(N2CCOC[C@H]2c2ncc(-c3ccncc3)[nH]2)CC1 | .
SMILES | nsP2pro inh
CC1(COc2ccc(N3CCC(Oc4ccc(OC(F)(F)F)cc4)CC3)cc2)Cn2cc([N+](=O)[O-])nc2O1 (stereo not drawn) | .
C[C@]12CCC[C@](C)(C(=O)O)C1CCC13C=C(CO)C(CCC12)C3 (stereo partly drawn) | .
CC1=CC(=O)CC2C1(O)CCC(C)C21CC(c2ccoc2)OC1=O (stereo not drawn) | .
COCC1CN(C)CC12CCN(C(=O)c1cc3ccccc3[nH]1)CC2 (stereo not drawn) | .
Nc1ccccc1 | .
Cc1cc(OCC(O)CN2CCN(c3cccc(Cl)c3)CC2)ccc1Cl (stereo not drawn) | 11µM
COCCn1c(C)cnc1CCNS(=O)(=O)c1cc(OC)ccc1OC | .
OC[C@H]1O[C@@H](n2cnc3c2NC=NC[C@H]3O)CC1O (stereo partly drawn) | .
COC(=O)c1c(NC(=O)CCCOc2ccccc2C)sc2c1CCC(C)C2 (stereo not drawn) | .
CN[C@@H]1[C@@H](O)[C@@H](O[C@@H]2[C@@H](O)[C@H](OC3O[C@H](CN)[C@@H](O)[C@H](O)[C@H]3O)[C@@H](N)C[C@H]2NC(=O)[C@@H](O)CN)OC[C@]1(C)O (stereo partly drawn) | .
CS(=O)(=O)c1ccc(CN2CCC(C(O)c3ccccn3)CC2)cc1 (stereo not drawn) | 11µM
Cc1c(C(=O)NCC2CCCO2)[nH]c2c1C(=O)CC(c1ccco1)C2 (stereo not drawn) | .
N[C@@H](CO)C(=O)Nc1ccc(Cl)cc1C(=O)c1ccc[nH]1 | .
Cc1cccc(OCC(=O)c2ccc3c(c2)N(C(C)C(=O)N2CCOCC2)C(=O)CO3)c1C (stereo not drawn) | .
